Source: PubChem BioAssay AID1671189 (National Center for Advancing Translational Sciences (NCATS), 2021)
About 70 (6%) of roughly 1,100 compounds were called active. Inconclusive results (about 22%) are left out. The sample as a whole holds a higher share of actives than the screen did. Unmarked numbers belong to inactive results. Calls follow the shape of the dose curve; as a rule, active = well fitted curve in the direction sought with a large enough effect; inconclusive = small, poorly fitted or top-dose-only effect, or another doubt; inactive = no such curve, though single readings can be large or run the other way.
% is scaled to controls: 0 for no effect and ±100 for the full control effect; potency is read from the fitted curve at half-maximal effect.

These molecules were tested against Polyunsaturated fatty acid lipoxygenase ALOX12 (Homo sapiens) (UniProt P18054) (assay: Confirmatory qHTS assay for inhibitors of human arachidonate 12S-lipoxygenase (ALOX12): Round 2). Details: purified human 12-LOX, xylenol orange absorbance; series mostly up to 125 µM; activity change, negative = inhibition: at the top concentration.
Chain of Polyunsaturated fatty acid lipoxygenase ALOX12 (Homo sapiens) (P18054 whole entry, looked up): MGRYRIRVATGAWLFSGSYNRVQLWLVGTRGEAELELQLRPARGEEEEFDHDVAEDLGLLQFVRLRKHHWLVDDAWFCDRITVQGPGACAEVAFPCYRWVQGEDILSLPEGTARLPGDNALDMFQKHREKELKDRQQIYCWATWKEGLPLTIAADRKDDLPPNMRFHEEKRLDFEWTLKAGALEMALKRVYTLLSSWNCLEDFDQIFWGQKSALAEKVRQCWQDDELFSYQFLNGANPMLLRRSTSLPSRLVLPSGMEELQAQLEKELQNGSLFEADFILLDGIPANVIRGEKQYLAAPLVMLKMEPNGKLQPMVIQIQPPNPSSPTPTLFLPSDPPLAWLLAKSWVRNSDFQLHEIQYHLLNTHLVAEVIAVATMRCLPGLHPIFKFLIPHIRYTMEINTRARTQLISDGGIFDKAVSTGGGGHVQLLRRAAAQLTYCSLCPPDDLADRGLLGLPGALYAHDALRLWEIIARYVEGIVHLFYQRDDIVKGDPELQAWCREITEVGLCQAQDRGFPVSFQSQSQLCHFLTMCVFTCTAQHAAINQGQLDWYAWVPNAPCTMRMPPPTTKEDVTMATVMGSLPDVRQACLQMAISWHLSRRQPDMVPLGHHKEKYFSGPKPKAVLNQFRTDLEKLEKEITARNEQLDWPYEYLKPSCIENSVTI
Description: Assay Provider: Theodore R. Holman Ph.D. University of California, Santa Cruz, California Human lipoxygenase 12hLO is a member of the closely related lipoxygenase family of enzymes which catalyze the site-specific oxidation of arachidonic acid to various hormone precursor molecules and as such is a candidate for drug development in a variety of disease areas, such as cancer and inflammation. Inhibition of 12hLO activity was screened by utilizing arachidonic acid as a substrate. The extent of hydroperoxide product formation was measured by a secondary chromogenic reaction in which xylenol orange (XO, Sigma-Aldrich, cat. number 39,818-7) reacts with the ferric ions produced from the reaction between the hydroperoxide and ferrous ions. The Fe (III)-XO complex is characterized with red-shifted absorbance at 560 nm. A purified preparation of human 12hLO was supplied by Dr. Holman laboratory, University of California, Santa Cruz.
PROTOCOL TABLE SEQUENCE No. (e.g., 1, 2, 3, etc.); […] (e.g., Cells, Incubation, Reagent, etc.); VALUE; DESCRIPTION 1; Enzyme; 3 uL; 150 nM 12hLO enzyme solution dispensed in 1536-well Greiner black, clear bottom plates. 2; Compound; 23 nL; compounds and controls were added. 3; Incubate; 15 min; room temperature. 4; Substrate; 1 uL; 40 uM arachidonic acid (final concentration). 5; Incubate; 30 min; room temperature. 6; Reagent; 4 uL; Fe-XO solution was added to each well. 7; Incubation; 30 min; room temperature 8; Detector; absorbance; Read 1 at 405 nm absorbance using ViewLux (PerkinElmer) CCD imager. 9; Detector; absorbance; Read 2 at 573 nm absorbance using ViewLux (PerkinElmer) CCD imager. NOTES (numbers refer to sequence above) 1; 150 nM 12hLO (final concentration) in buffer solution (25 mM Hepes, 0.01% Triton X-100, pH 7.0) was dispensed in columns 1, 2, 5-48. Column 1 is neutral (100% activity). Buffer only was dispensed in columns 3 and 4 as no enzyme negative controls. The plates were covered with metal lids with gas-exchange holes. 2; Compounds were pin transferred via a Kalypsys Pin Tool (Wako USA) in column 5 - 48. Control compound was transferred in column 2, titration of nordihydroguaiaretic acid (NDGA, Sigma-Aldrich, N5023) with top concentration of 20 mM in DMSO then 1:3 dilution in duplicate. Dilution factor of 23 nL into 4 uL final assay volume. 3; Covered assay plates were incubated for 15 min at room temperature. 4; Substrate was added to start the reaction; 40 uM arachidonic acid (Sigma-Aldrich, St. Louis, MO) was dispensed throughout the plate. 6; Chromogenic detection reagent solution (divalent iron/xylenol orange, Fe-XO) was added to each well: 200 uM xylenol orange, 300 uM ferrous ammonium sulfate prepared freshly in 50 mM sulfuric acid. 8, 9; Two absorbance readouts were obtained at 405 nm and at 573 nm using a ViewLux high-throughput CCD plate imager (PerkinElmer). The 573 to 405 (Read 2 / Read 1) absorbance ratio was used to compute reaction progress.
With `CSc1ccc(-c2ccc(=O)n3c2[C@@H]2C[C@@H](CN(S(C)(=O)=O)C2)C3)cc1` the “activity change, negative = inhibition” value was -26.5% [at 64.5 µM]. In the case of `CCN1C[C@]2(COC(=O)c3ccccc3N3C(=O)CC(C)C3=O)CC[C@H](OC)[C@@]34C5C[C@@H]6[C@@H](OC)C[C@@](O)(C5[C@H]6OC)[C@](O)([C@@H](OC)C23)[C@@H]14` (stereo not given in full), the “activity change, negative = inhibition” value is reported as 3.67%. With `O=C(O)C1=NOC2CN(Cc3cccc(Br)n3)CC12` (stereo not given) the “activity change, negative = inhibition” value was -4.21%. For `Cc1o[nH]c(=O)c1C[C@H](N)C(=O)O`, the “activity change, negative = inhibition” value was 5.45%. `CCCS(=O)(=O)N1C[C@@H]2C[C@H](C1)c1c(-c3ccc(Cl)cc3)ccc(=O)n1C2` was tested, and the “activity change, negative = inhibition” value was -24.3% [at 64.5 µM]. In the case of `O=C(O)C1CN(Cc2ncc[nH]2)CCN(C(=O)Cc2cccs2)C1` (stereo not given), the “activity change, negative = inhibition” value is reported as 5.5% [at 64.5 µM]. For `COc1ccccc1NC(=O)Nc1ccc2n(c1=O)C[C@H]1C[C@@H]2CN(C2CCOCC2)C1`, the Potency was 14.1 µM (active). In the case of `CSc1ccc(CN2CCN(C(=O)COc3ccc(C)cc3)CC2)cc1`, the “activity change, negative = inhibition” value is reported as -25.5%. With `N[C@@]1(C(=O)O)CC[C@H](C(=O)O)C1` the “activity change, negative = inhibition” value was -0.148%. With `O=C(Nc1ccc2n(c1=O)C[C@H]1C[C@@H]2CN(Cc2ccc(F)cc2)C1)c1cccs1` the “activity change, negative = inhibition” value was -9.31% [at 64.5 µM]. With `CCOc1ccc(CN(CCc2ccc3c(c2)OCO3)Cc2ccc(C)cc2)cc1` the “activity change, negative = inhibition” value was -11.3%. In the case of `C#C[C@H]1CN2CC[C@H]1C[C@@H]2COC(=O)NCCC`, the Potency is reported as 17.8 µM (active). In the case of `CSc1ccc(-c2ccc(=O)n3c2[C@@H]2C[C@@H](CN(S(=O)(=O)c4cccs4)C2)C3)cc1`, the Potency is reported as 15.8 µM (active). In the case of `O=C(Cc1ccc(Cl)cc1)N1Cc2ccccc2CC2(CCCN2CC2CCNC2)C1` (stereo not given), the “activity change, negative = inhibition” value is reported as -22.4%. For `c1cc2nc(C3CCNCC3)[nH]c2cn1`, the “activity change, negative = inhibition” value was -16.3% [at 233 µM].
